Source: PubChem BioAssay (NCI)
The panel holds about 83,000 compounds, 20% with a hit somewhere; the sample as a whole holds those more often.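 Assay: single dose, 48 h. Readout: percent growth (0 = no net growth; negative = cell death). Active: <10.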 A number with no mark means an inactive call. Calls of active or inactive are those of the source.

Test system: MDA-MB-468 breast
Test: NCI-60 one-dose screen, 48 h (100 = growth as untreated, 0 = no growth, -100 = all killed)
Conditions: 10 µM unless noted

Structure (SMILES) | growth
CN1CCN(c2ccc(C(=O)/C=C/c3cc(F)cc(C(F)(F)F)c3)cc2)CC1 | 31.5%
O=C1/C(=C/c2cccs2)CCC/C1=C\c1cccs1 | -45.5% (active)
CCCCCCCCN(CCCCCCCC)CCCCCCNc1cc(OC)cc2cccnc12 | 68.2%
COc1cc(/C=C/C(=O)c2cc(-c3ccc(C(F)(F)F)cc3)ccc2O)cc(OC)c1OC | 57.9%
Oc1ccc(/C=C/c2ccccc2)cc1 | 81.3%
CCNc1nc2c(cnn2C)c(=O)[nH]1 | 97.4%
CCn1cc(-c2[nH]c(=S)ncc2-c2ccc(Cl)cc2)c(-c2ccc(Br)cc2)n1 | 121%
CCC(=O)c1cc([N+](=O)[O-])c(Br)s1 | 74.6%
O=C1NC(=S)S/C1=C\c1cccc([N+](=O)[O-])c1 | 106%
Cc1ccc2nc(-c3ccc(C(=O)N/N=C/c4ccc([N+](=O)[O-])cc4)cc3)[nH]c2c1 | 113%
CCOC(=O)c1ccc(N2C(=O)C(Cl)(c3ccccc3)C2c2ccco2)cc1 (stereo not given) | 65.9%
COC(=O)CNS(=O)(=O)c1ccc2c(c1)Cc1cc(S(=O)(=O)NCC(=O)OC)ccc1-2 | 84.9%
COc1cc(-c2nc3ccc(C)cc3[nH]2)ccc1OCC(=O)N=Nc1c(O)[nH]c2ccccc12 | -85.9% (active)
CN1CCN(Cc2ccc(NC(=O)c3cncc(C#Cc4cnc5ccc(NCCO)nn45)c3)cc2C(F)(F)F)CC1 | -55.5% (active)
COc1ccc(Cl)cc1NC(N)=S | 101%
